Screening results (PubChem BioAssay)
In the library only some 3.9% were active in any assay of this set; here they are far more common.
ALR inh: inhibitors of human ALR sulfhydryl oxidase, primary screen, biochemical, H2O2 detection, HRP-luminol luminescence, single point; FAD-linked sulfhydryl oxidase ALR (Homo sapiens), P55789; purified ALR, DTT oxidation; inhibition, % (test concentration not listed); hit rate 3.8% among 290,000; AID 485317, 2010;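 active = mean replicate inhibition above about 79%, with every replicate also reaching it, limit read from the data; inconclusive = only one of the two criteria met; inactive = mean below limit and not every replicate reaching it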
Target sequence (P55789 whole entry, looked up): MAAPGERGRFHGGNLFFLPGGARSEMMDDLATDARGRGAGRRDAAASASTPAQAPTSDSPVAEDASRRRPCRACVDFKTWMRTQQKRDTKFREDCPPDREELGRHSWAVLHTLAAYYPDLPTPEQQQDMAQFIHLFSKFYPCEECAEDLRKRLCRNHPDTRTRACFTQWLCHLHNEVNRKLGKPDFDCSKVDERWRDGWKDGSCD
CASP6 VEID inh: human caspase-6 inhibitors, primary screen, biochemical, VEID-R110 fluorescence, single point, set 2; P55212; purified caspase-6, Z-VEID-R110 cleavage fluorescence; inhibition, % at 12.5 µM; hit rate 0.53% among 350,000; AID 686996, 2013;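 active = mean inhibition across replicates at least about 35%, with every replicate also reaching that limit, limit read from the data; inconclusive = only one of the two criteria met; inactive = neither criterion met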;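 also: 0% = median of neutral control wells and 100% = no fluorescence left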
Target sequence (P55212 24-179 limits assumed): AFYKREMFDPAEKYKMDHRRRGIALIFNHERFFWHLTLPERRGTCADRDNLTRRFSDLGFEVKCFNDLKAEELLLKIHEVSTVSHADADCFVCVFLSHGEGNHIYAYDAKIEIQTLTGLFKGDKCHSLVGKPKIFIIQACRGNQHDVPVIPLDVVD
Target sequence (P55212 194-293 limits assumed): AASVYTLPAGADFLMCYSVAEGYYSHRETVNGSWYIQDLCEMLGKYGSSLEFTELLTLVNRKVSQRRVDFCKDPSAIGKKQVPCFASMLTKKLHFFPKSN
SUMO Mot1 rescue: yeast Mot1-301 growth rescue at high temperature, primary screen, SUMOylation pathway inhibitor project, S. cerevisiae, ATP luminescence, 38.5C; S. cerevisiae Mot1-301 growth rescue; percent above DMSO median, 100 means doubled; growth rescue, % at 18.8 µM; hit rate 1% among 320,000; AID 2716, 2010;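 active = every valid replicate shows activation above 250% relative to neutral control wells; inactive = the rest, any valid replicate at or below 250%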;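 also: OY570 slx delta 5 strain wells were the positive control but not used for scaling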
CDK5 inh: inhibitors of human CDK5/p35 kinase, primary screen, biochemical, single concentration | Cyclin-dependent kinase 5 (Homo sapiens) + Cyclin-dependent kinase 5 activator 1 (Homo … | Recombinant CDK5/p35, ADP-Glo luminescence, 60 min | inhibition, % at 10 µM | hit rate 0.01% among 330,000 | AID 488839, 2010;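 active = highest replicate inhibition of at least 50% and at least 75% of replicates reaching 50%; inconclusive = only one of the two criteria met; inactive = both criteria failed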;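 also: plate controls were DMSO neutral control for no effect and GW8510 at 10 µM for full effect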
NSD2 HMT inh: NSD2 histone methyltransferase inhibitors, primary screen, biochemical, AlphaScreen, single concentration, set 2 | NSD2 peptide methylation, 120 min | inhibition, % at 12.5 µM | hit rate 0.54% among 310,000 | AID 743445, 2014; in the data active = inhibition above about 50%
Glyco luc inh: increase of ERlucT glycosylation luciferase signal, primary screen, N-linked glycosylation inhibitor project, D54 ERlucT cells, luminescence, set 2 | D54 ERlucT glycosylation luciferase reporter, 24 h; percent of 100 nM tunicamycin response | reporter increase, % at 12.5 µM | hit rate 0.23% among 360,000 | AID 588692, 2011;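 active = mean luciferase reporter signal, scaled so untreated is 0 and the glycosylation-blocking control 100, at or above a set limit in every replicate; inconclusive = mean reaches the limit but not every replicate does; inactive = mean below the limit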;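 also: luciferase carries N-glycosylation sites so blocking glycosylation raises the light; 0% = median of neutral control wells and 100% = median of 100 nM tunicamycin wells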
* marks the source's active call; other numbers are inactive results; i = inactive; ? = inconclusive; . = not tested or not shown.

SMILES	ALR inh	CASP6 VEID inh	SUMO Mot1 rescue	CDK5 inh	NSD2 HMT inh	Glyco luc inh
Clc1ccc(SCc2cn3ccsc3n2)cc1	32	.	171	0	1	-3
Cc1onc(-c2ccccc2Cl)c1C(=O)N1C=CC(C(F)(F)F)=NCC1	-1	.	-14	2	0	1
CCN(CC)c1ccc(NC(=O)CSc2nnc3nc(C)cc(C)n23)cc1	99*	.	10	-2	.	4
O=C1C2C3C=CC(CO)(O3)C2C(=O)N1c1ccc(-c2ccccc2)cc1 (configuration not stated)	6	.	324*	.	.	.
COc1ccc(NC(=S)Nc2ccc(Oc3ccccc3)cc2)cc1	-2	.	277*	1	-2	-6
CN(C)c1ccc(NC(N)=S)cc1	99*	1	36	0	1	3
CN1c2ccccc2C(C)(C)C12C=Nc1c(ccc3ccccc13)O2 (configuration not stated)	-34	.	-12	0	-1	-1
Cc1cc(N2CCN(C)CC2)nc2ccc(NC(=S)N3CCN(c4ccc(Cl)cc4)CC3)cc12	9	-62	539*	-1	.	1
COC(=O)/C(=N/Nc1ccccc1)N1CCCc2ccccc21	.	0	-24	-1	2	-7
N=c1sccn1CC(=O)Nc1ccc(SC(F)F)cc1	98*	-7	-14	0	-1	1
O=C(O)c1cccc(-n2cccc2/C=C2/NC(=O)N(Cc3ccccc3F)C2=O)c1	-2	76*	-4	1	11	2
CCOc1cc(-c2c(C#N)c(N)nc3c2CCc2ccccc2-3)ccc1O	33	.	-2	0	-4	46*
CCOc1ccccc1OCC(=O)Nc1cccc(S(=O)(=O)NC2=NCCCCC2)c1	-19	0	-15	0	18	-3
Cc1ccc(C(=O)NC(=S)NNC(=O)c2cccc([N+](=O)[O-])c2)cc1	99*	0	i	3	-2	3
O=C(c1ccncc1)N1CC[C@H]2[C@H](CO)Nc3ccc(-c4ccccc4)cc3[C@H]21	.	5	.	.	.	.
O=C(C[C@H]1C=C[C@H](NC(=O)c2ccc(F)cc2)[C@@H](CO)O1)NCc1ccncn1	.	1	.	.	.	.
COc1ccc(N2CCN(C(CNC(=O)COc3ccccc3)c3ccco3)CC2)cc1 (configuration not stated)	89*	0	-18	0	25	-2
CCOC(=O)c1sc(NC(=O)CSC(=S)N2CCN(C)CC2)nc1C	99*	4	19	7	0	-2
CC(C)C#Cc1ccc2c(c1)O[C@H](CN(C)C(=O)c1cccnc1)[C@H](C)CN([C@H](C)CO)S2(=O)=O	.	1	.	.	.	.
COc1ccc(NC(=O)CSc2nc3[nH]c(=O)cc(O)c3s2)c(OC)c1	41	2	-17	0	-1	2
CCc1ccccc1NC(=O)c1cccc(NC(=O)/C=C/c2ccco2)c1	-3	.	-12	1	0	4
COc1ccc(S(=O)(=O)N(C)C[C@@H]2OCCCC[C@H](C)Oc3ccc(NC(=O)c4ccncc4)cc3C(=O)N([C@H](C)CO)C[C@H]2C)cc1	.	2	.	.	.	.
Cc1ccccc1CN1[C@@H](C)[C@H](c2ccccc2)Oc2cccc(NCC(C)C)c2S1(=O)=O	.	63*	.	.	.	.
O=C(Nc1ccc(F)cc1)N[C@H]1CC[C@@H](CCNC(=O)c2ccccc2F)O[C@H]1CO	.	-1	.	.	.	.
CC1CCC2(CC1)NC(=O)N(CC(=O)Nc1cccc(S(=O)(=O)N(C)c3ccccc3)c1)C2=O (configuration not stated)	.	2	.	.	-1	14
SMILES	ALR inh	CASP6 VEID inh	SUMO Mot1 rescue	CDK5 inh	NSD2 HMT inh	Glyco luc inh
O=C1c2ccccc2C(=O)c2c1cccc2N1CCCC1	.	5	22	3	43	2
O=C(Nc1cccc2[nH]ncc12)NS(=O)(=O)c1ccccc1	97*	2	116	2	.	1
C=CCC(CC(O)COCCC)C(=O)NNC(=S)Nc1ccccc1 (configuration not stated)	98*	-1	-16	-1	-2	2
CCCC#Cc1cnc2c(c1)C(=O)N([C@@H](C)CO)C[C@@H](C)[C@H](CN(C)C(=O)Nc1ccccc1F)O2	.	4	.	.	.	.
COc1cccc(N2CCN(C(=O)Nc3ccccc3Cl)CC2)c1	87*	6	5	0	-1	1
Cc1ccc(NC(=O)C2CCCN(S(=O)(=O)c3cnc[nH]3)C2)cc1C (configuration not stated)	98*	0	-11	0	.	1
COc1cc2c(C#N)c(N3CCN(C)CC3)nc(N)c2c(N)n1	21	.	.	3	24	7
Cc1ccc2c(=O)cc(C(=O)Nc3ccc(S(=O)(=O)Nc4onc(C)c4C)cc3)oc2c1	97*	9	.	0	1	4
C[C@@H]1CN([C@@H](C)CO)C(=O)c2cc(-c3cccc(C#N)c3)cnc2O[C@@H]1CN(C)Cc1cccnc1	.	0	.	.	.	.
O=C(O)CCC(=O)Nc1sc2c(c1C(=O)Nc1ccccc1)CCCCC2	4	47*	-10	0	6	1
Cc1ccccc1S(=O)(=O)N1CC(=O)N2[C@H](CO)[C@H](c3ccc(C#CC4CC4)cc3)[C@H]2C1	.	-2	.	.	.	.
N=C1/C(=C\c2ccc(OC(=O)c3ccc(F)cc3)cc2)C(=O)N=C2SC(N3CCOCC3)=NN12	95*	4	-15	1	3	5
CCn1c(/C=C/c2ccc(O)c(O)c2)nc2ccccc2c1=O	100*	24	280	1	14	-4
O=C(N/N=C/C(Br)=C/c1ccccc1)C(O)c1ccccc1 (configuration not stated)	-5	2	-36	2	2	1
COc1ccccc1/C=C/C=N/NC(=O)c1cc(-c2ccc(C)o2)[nH]n1	-3	0	308*	2	0	10
CC(=O)c1cccc(OCC(=O)N(C)CC(=O)NCc2ccco2)c1	-8	49*	-19	-3	6	0
COc1cc(C(=O)NCC(c2cccnc2)N2CCN(C)CC2)cc(OC)c1OC (configuration not stated)	-17	.	-1	2	-1	1
COc1cc(/C=C/C(=O)OCC(=O)N2CCN(C(=O)c3ccco3)CC2)ccc1O	99*	.	816	2	0	-2
COc1ccc2[nH]cc(C(O)CN3CCN(c4ccccc4F)CC3)c2c1 (configuration not stated)	-3	-2	-7	0	4	-1
